Results: PubChem BioAssay (NCATS)
Unmarked numbers belong to inactive results. Records with an inconclusive call do not appear. Where a call stands in place of a potency, no number is given. Calls of active or inactive are those of the source. Unless noted, calls come from the whole dose curve; as a rule, active = well fitted curve in the direction sought with a large enough effect; inconclusive = small, poorly fitted or top-dose-only effect, or another doubt; inactive = no such curve, though single readings can be large; an effect the other way counts as inactive or inconclusive.

How the values were obtained:
[1] = target: Lysosomal acid glucosylceramidase (Homo sapiens) (UniProt P04062); test: Glucocerebrosidase-p2 (AID 348; in the data active = potency below about 10 µM; note: potency is the fitted concentration of half-maximal effect); conditions: purified GBA, blue fluorogenic substrate, 40 min
Summary of the method: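 Compounds titrated from 0.6 nM upwards against 0.2 nM enzyme in pH 5.9 citric acid/KH2PO4, taurocholate, tween-20; blue fluorogenic substrate 80 uM, 40 min room temperature, stopped and read Ex 365/Em 440 for AC50.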

[2] = AP1 Signaling Pathway (AID 357; active = well fitted curve in either direction with a large enough effect, not every such curve was filed as active;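 note: ME-180 reporter cells stimulated with EGF at its EC50 level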); conditions: ME-180 AP-1-bla reporter, EGF-induced, beta-lactamase ratio, 5 h; at 7.69 µM (top of the series) unless noted
Summary of the method: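 Modulation of EGF-driven AP-1 transcription was assessed with a beta-lactamase reporter in ME-180 cells. Compound and EC50 EGF were co-incubated 5 hours at 37 °C before 2.5-hour CCF4 loading at room temperature and dual-emission reading.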

[3] = target: Cytochrome P450 1A2 (Homo sapiens) (UniProt P05177); test: p450-cyp1a2 (AID 410; calls by dose curve; note: potency is the fitted concentration of half-maximal effect)
Chain of Cytochrome P450 1A2 (Homo sapiens) (P05177 whole entry, looked up): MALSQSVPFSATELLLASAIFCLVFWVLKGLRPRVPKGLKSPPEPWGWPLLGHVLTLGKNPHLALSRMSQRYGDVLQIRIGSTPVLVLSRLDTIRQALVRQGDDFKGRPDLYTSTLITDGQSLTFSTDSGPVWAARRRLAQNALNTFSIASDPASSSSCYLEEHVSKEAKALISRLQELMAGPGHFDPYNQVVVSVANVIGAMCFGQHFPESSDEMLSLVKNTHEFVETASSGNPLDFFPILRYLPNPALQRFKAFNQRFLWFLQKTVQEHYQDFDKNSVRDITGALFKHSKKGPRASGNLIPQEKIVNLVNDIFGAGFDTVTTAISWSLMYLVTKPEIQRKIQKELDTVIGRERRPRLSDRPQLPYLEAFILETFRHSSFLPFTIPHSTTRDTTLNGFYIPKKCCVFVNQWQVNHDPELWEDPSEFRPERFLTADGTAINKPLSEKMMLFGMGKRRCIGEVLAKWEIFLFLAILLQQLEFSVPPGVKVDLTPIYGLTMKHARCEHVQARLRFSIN
Summary of the method: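 Human CYP1A2 (20nM) demethylated Luciferin-ME at its Km (100uM) in 100mM KPO4. After 10 min compound preincubation, NADPH regeneration ran the reaction 60 min at room temperature. Luciferin was read by luminescence, normalized to 57 uM furafylline.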

[4] = NFAT Signaling Pathway (AID 444; active = well fitted curve in either direction with a large enough effect, not every such curve was filed as active;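 note: carbachol stimulus at about its EC50 of 1 µM final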); conditions: Jurkat NFAT-bla M1, carbachol, beta-lactamase ratio, 5 h; at 7.69 µM (top of the series) unless noted
Summary of the method: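 Jurkat cells with NFAT-driven β-lactamase reporter and co-expressed M1 receptor, stimulated with carbachol (final 1 uM, ~EC50), compound titration, 5 h at 37 °C. CCF4 loaded 1 h at RT; 460/530 nm ratio gave %activity and AC50.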

[5] = Stat Signaling Pathway (AID 446; active = well fitted curve in either direction with a large enough effect, not every such curve was filed as active;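 note: ME-180 cervical cancer cells given 40 pM IL-6 alongside compound; SIE-controlled beta-lactamase reporter measured as 460/530 nm FRET emission ratio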)
Summary of the method: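 Reporter line: ME-180 cervical carcinoma, SIE-beta-lactamase. Treatment: compound with 40 pM IL-6, 5 hrs, 37 C, in low-serum OPTI-MEM with 10 mM HEPES pH 7.3. Detection: 460/530 nm fluorescence.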

[6] = target: Glucocorticoid receptor (Homo sapiens) (UniProt P04150); test: GR-GFP Redistribution (AID 450;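 active = compounds whose dose series gives a full or clear partial fitted curve of increased nuclear translocation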; note: potency is the fitted concentration of half-maximal effect); conditions: U2OS GR-GFP nuclear translocation, laser cytometry, 2 h
Chain of Glucocorticoid receptor (Homo sapiens) (P04150 whole entry, looked up, the tested form may be a part): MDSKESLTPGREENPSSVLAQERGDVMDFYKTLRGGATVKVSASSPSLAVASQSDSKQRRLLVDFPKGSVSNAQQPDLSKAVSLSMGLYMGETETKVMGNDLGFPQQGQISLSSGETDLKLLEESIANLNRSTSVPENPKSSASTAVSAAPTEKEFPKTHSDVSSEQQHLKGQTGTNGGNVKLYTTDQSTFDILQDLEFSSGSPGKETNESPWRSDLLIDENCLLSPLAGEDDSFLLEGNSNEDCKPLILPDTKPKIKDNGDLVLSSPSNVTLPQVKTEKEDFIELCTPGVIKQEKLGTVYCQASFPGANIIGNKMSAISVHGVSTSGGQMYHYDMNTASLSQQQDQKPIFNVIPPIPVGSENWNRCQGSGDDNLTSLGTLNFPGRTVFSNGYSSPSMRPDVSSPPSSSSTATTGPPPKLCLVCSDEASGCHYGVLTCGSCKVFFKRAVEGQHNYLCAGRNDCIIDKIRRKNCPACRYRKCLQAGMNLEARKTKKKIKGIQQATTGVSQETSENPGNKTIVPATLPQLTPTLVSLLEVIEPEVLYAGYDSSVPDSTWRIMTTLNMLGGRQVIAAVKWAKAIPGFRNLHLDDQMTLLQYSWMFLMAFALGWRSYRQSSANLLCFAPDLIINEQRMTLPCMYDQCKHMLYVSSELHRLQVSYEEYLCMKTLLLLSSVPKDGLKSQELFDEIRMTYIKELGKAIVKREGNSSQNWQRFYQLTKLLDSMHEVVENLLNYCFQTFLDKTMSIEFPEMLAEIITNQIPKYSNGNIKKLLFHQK

[7] = target: Glucocorticoid receptor (Homo sapiens) (UniProt P04150); test: GR-EFC Redistribution (AID 451; calls by dose curve; note: potency is the fitted concentration of half-maximal effect); conditions: CHO-K1 GR-EFC translocation, beta-gal luminescence, 2 h
Summary of the method: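 CHO-K1 cells expressing nuclear EA and GR-ED fragments of b-gal; compounds titrated up to 46 uM final, 2 h at 37 C. GR nuclear translocation read as complemented b-gal luminescence after 1 h RT detection.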

[8] = target: Mitogen-activated protein kinase 10 (Mus musculus) (UniProt Q61831); test: JNK3 AlphaScreen Assay (AID 530; active = well fitted curve in either direction with a large enough effect, not every such curve was filed as active;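 note: kinase came from lysate of stimulated human HepG2 cells; signal reports phosphorylation of biotinylated GST-cJun 1-79 at Ser73 with 10 µM ATP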)
Summary of the method: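 qHTS format: compounds tested as titrations against IL-1beta/TNF-alpha-activated HepG2 lysate JNK3 with biotin-GST-cJun substrate and 10 uM ATP at room temperature. Loss of anti-phospho-cJun AlphaScreen signal indicates inhibition.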

[9] = target: 3',5'-cyclic-AMP phosphodiesterase 4B (Homo sapiens) (UniProt Q07343); test: qHTS Assay for Inhibitors of PDE-IV (AID 607; active = well fitted activation curve with a large enough effect in the main read-out, with a control signal flat, not every such curve was filed as active)
Chain of 3',5'-cyclic-AMP phosphodiesterase 4B (Homo sapiens) (Q07343 whole entry, looked up): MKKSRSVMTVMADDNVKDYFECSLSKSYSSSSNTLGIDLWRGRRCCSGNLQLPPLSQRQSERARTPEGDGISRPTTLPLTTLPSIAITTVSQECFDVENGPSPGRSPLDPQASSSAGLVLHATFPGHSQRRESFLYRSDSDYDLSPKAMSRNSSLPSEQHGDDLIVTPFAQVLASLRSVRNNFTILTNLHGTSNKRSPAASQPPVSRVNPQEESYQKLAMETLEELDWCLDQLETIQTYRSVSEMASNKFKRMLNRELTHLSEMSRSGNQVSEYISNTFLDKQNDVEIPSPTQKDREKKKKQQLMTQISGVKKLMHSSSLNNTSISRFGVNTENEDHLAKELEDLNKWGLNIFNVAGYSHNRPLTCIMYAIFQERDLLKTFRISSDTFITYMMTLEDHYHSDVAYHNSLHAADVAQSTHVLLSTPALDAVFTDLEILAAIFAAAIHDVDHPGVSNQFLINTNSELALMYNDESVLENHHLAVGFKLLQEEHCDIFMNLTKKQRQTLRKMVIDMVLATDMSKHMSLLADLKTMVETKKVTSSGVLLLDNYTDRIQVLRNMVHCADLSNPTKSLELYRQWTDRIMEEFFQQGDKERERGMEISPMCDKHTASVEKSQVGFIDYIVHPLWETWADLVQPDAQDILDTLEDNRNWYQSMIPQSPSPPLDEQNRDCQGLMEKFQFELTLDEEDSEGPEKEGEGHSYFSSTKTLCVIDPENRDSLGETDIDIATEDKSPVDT
Summary of the method: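 Cell-based read-out of cAMP via a modified cyclic nucleotide-gated channel and membrane potential dye (535/590 nm) in HEK293 cells expressing PDE4 endogenously. Compounds tested up to 22.9 uM final; 100 uM RO 20-1724 reference.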

[10] = target: Cytochrome P450 3A4 (Homo sapiens) (UniProt P08684); test: qHTS Assay for Activators of Cytochrome P450 3A4 (AID 885); note: nearly all actives have a fitted effect of over 65% in size
Chain of Cytochrome P450 3A4 (Homo sapiens) (P08684 whole entry, looked up): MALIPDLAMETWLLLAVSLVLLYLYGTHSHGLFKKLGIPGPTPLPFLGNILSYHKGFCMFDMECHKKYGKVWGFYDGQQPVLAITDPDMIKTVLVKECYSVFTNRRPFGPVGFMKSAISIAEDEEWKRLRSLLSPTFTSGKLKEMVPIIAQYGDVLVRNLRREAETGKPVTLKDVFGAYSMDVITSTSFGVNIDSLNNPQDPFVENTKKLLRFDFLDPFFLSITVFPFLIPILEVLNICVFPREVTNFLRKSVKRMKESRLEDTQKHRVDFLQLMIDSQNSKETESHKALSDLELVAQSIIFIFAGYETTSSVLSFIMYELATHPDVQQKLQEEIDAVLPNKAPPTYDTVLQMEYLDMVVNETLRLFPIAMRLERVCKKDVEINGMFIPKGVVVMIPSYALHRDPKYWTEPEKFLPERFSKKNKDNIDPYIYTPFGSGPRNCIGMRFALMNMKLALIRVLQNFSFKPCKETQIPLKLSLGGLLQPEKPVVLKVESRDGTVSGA
Summary of the method: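 Signal was normalized against complete inhibition by 57 uM ketoconazole. The reaction used 20nM CYP3A4 with 25uM Luciferin-PPXE, 10-min compound preincubation and a 60-min NADPH-supported step at RT.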

[11] = target: Dual specificity protein kinase CLK4 (Homo sapiens) (UniProt Q9HAZ1); test: qHTS Assay for Inhibitors of CDC-like Kinase 4 (ADP-Glo Assay) (AID 1771); note: nearly all actives have a fitted effect of over 70% in size
Summary of the method: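 Clk4 (25 nM) was incubated 1 hr at room temperature with 100 uM RS repeat peptide and 1 uM ATP in buffer with 2 mM MgCl2, 0.5 mM EGTA, 2.5 mM DTT. ADP formed was quantified by ADP-Glo luminescence.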

[12] = target: Ubiquitin carboxyl-terminal hydrolase 1 (Homo sapiens) (UniProt O94782); test: Inhibitors of USP1/UAF1: Pilot qHTS (AID 504865);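 note: rhodamine fluorescence freed from ubiquitin-rhodamine substrate followed over time; top concentration of the series differs between compounds; nearly all actives have a fitted effect of over 35% in size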
Summary of the method: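 USP1/UAF1 complex at 1 nM preincubated 15 min at room temperature with compound, then Ub-Rho substrate added at 150 nM final. Fluorescence (480/540 nm) read kinetically in 50 mM HEPES pH 7.8, 0.5 mM EDTA, 1 mM TCEP, 0.1 mg/ml BSA, 0.01% Tween-20.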

[13] = target: Rap guanine nucleotide exchange factor 3 (Homo sapiens) (UniProt O95398); test: Confirmatory qHTS for antagonist of cAMP-regulated guanine nucleotide exchange factor 3 (EPAC1) (AID 1645880); conditions: EPAC1 Rap1B-BODIPY-GDP exchange, fluorescence; activity, negative = inhibition: at 115 µM (top of the series); note: nearly all actives have a fitted effect of over 55% in size; note: potency is the fitted concentration of half-maximal effect
Chain of Rap guanine nucleotide exchange factor 3 (Homo sapiens) (O95398 whole entry, looked up): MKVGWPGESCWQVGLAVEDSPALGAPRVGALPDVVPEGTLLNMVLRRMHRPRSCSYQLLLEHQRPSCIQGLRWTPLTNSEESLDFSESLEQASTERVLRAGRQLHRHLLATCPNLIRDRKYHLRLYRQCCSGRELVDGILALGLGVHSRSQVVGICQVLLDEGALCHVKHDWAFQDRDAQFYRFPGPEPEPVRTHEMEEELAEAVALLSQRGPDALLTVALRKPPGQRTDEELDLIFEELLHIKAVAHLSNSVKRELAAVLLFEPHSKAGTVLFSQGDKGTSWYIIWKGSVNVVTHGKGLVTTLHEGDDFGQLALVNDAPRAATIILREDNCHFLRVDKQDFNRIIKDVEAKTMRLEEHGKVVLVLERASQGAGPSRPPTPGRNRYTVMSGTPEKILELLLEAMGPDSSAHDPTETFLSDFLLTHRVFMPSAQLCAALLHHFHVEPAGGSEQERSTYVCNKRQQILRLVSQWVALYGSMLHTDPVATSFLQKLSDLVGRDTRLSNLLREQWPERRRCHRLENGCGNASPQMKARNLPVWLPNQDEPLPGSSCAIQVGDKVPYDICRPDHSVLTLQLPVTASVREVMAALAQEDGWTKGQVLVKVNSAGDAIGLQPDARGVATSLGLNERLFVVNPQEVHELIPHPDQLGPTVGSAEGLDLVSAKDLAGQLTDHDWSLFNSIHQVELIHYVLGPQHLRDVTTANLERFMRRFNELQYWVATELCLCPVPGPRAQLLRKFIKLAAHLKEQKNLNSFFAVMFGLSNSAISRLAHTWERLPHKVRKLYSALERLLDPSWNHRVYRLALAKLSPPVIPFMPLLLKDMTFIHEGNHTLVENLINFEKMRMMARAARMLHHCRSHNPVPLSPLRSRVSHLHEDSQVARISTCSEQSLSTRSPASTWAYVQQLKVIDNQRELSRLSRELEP
Summary of the method: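 Nucleotide exchange uses 100 nM EPAC1, 250 nM RAP1B-BODIPY-GDP and 50 uM GDP, with compounds in a concentration-titration series. After 5 min at room temperature, fluorescence (480 nm ex/540 nm em) is read every 5 min for 30 min. Data are normalized to control ATA and DMSO.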

[14] = target: Rap guanine nucleotide exchange factor 3 (Homo sapiens) (UniProt O95398); test: Confirmatory qHTS for agonist of cAMP-regulated guanine nucleotide exchange factor 3 (EPAC1) (AID 1645881); note: nearly all actives have a fitted effect of over 75% in size; note: potency is the fitted concentration of half-maximal effect;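 for activation: EPAC1 catalysed release of BODIPY-GDP from Rap1B seen as fluorescence loss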
[15] = target: Rap guanine nucleotide exchange factor 4 (Homo sapiens) (UniProt Q8WZA2); test: Confirmatory qHTS for agonist of cAMP-regulated guanine nucleotide exchange factor 4 (EPAC2) (AID 1645884);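 note: nucleotide exchange releases bodipy-GDP from Rap1 and this lowers its fluorescence; nearly all actives have a fitted effect of over 65% in size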; note: potency is the fitted concentration of half-maximal effect
Chain of Rap guanine nucleotide exchange factor 4 (Homo sapiens) (Q8WZA2 whole entry, looked up): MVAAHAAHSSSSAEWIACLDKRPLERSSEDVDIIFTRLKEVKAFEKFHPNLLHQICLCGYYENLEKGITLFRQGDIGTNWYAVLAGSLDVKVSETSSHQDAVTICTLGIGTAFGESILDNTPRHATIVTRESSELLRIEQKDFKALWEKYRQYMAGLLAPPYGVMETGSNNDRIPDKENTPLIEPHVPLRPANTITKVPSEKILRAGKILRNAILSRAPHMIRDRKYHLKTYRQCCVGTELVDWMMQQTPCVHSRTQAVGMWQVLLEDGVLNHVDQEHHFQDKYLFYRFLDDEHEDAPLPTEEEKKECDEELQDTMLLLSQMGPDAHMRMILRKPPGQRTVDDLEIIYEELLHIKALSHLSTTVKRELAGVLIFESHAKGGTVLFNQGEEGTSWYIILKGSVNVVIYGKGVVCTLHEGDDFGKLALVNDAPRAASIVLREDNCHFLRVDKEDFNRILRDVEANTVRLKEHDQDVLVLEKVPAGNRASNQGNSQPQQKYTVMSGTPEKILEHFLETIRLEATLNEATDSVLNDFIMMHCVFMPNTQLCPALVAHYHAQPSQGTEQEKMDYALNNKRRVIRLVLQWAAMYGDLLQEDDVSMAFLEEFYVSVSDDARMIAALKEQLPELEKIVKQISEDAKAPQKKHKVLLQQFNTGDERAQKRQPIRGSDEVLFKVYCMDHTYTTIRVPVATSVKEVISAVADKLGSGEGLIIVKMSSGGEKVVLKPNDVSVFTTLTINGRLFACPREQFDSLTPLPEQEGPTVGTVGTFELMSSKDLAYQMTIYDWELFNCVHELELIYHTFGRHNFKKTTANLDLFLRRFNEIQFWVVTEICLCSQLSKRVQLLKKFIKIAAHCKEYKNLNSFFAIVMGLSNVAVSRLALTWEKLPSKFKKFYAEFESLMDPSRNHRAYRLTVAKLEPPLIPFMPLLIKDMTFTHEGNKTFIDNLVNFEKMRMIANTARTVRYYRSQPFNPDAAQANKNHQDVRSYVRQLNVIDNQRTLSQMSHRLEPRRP

[16] = target: Rap guanine nucleotide exchange factor 4 (Homo sapiens) (UniProt Q8WZA2); test: Confirmatory qHTS for antagonist of cAMP-regulated guanine nucleotide exchange factor 4 (EPAC2) (AID 1645885); note: nearly all actives have a fitted effect of over 25% in size; note: potency is the fitted concentration of half-maximal effect
[17] = target: Cytochrome P450 2C9 (Homo sapiens) (UniProt P11712); test: qHTS Assay for Inhibitors and Substrates of Cytochrome P450 2C9 (AID 883); note: potency is the fitted concentration of half-maximal effect; nearly all actives have a fitted effect of over 60% in size
Summary of the method: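 10nM CYP2C9 + 100uM Luciferin-H (=KM), 25mM KPO4; cpd 10 min 37C; NADPH regen, 60 min 37C; stop/detect with P450 Glo-Buffer 20 min; luminescence. Norm. to 57uM sulphaphenazole as full inhibition.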

[18] = target: Cytochrome P450 3A4 (Homo sapiens) (UniProt P08684); test: qHTS Assay for Inhibitors and Substrates of Cytochrome P450 3A4 (AID 884); note: potency is the fitted concentration of half-maximal effect; nearly all actives have a fitted effect of over 50% in size
Summary of the method: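 20 nM human CYP3A4 with 25 uM Luciferin-PPXE (at KM) in 200 mM KPO4, preincubated 10 min with compound; NADPH regeneration started a 60 min RT reaction. Luciferin detected by luminescence, normalized to 57 uM ketoconazole as full inhibition.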

[19] = target: Rap guanine nucleotide exchange factor 3 (Homo sapiens) (UniProt O95398); test: Counterscreen qHTS for agonist of cAMP-regulated guanine nucleotide exchange factor 3 (EPAC1) (AID 1645889); note: nearly all actives have a fitted effect of over 40% in size; note: potency is the fitted concentration of half-maximal effect
Summary of the method: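 Rap1B–BODIPY-GDP (250 nM) with 50 uM GDP; compounds pin-transferred to 9.74 nM–152 uM final (activator) or from 7.32 nM upwards (inhibitor). Fluorescence Ex/Em 480/540 nm read at 5 and 30 min, then after adding cAMP or buffer, at room temperature.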

[20] = target: Tumor susceptibility gene 101 protein (Homo sapiens) (UniProt Q99816); test: qHTS Assay for Iinhibitors of HIV-1 Budding by Blocking the Interaction of PTAP/TSG101: Hit Validation (AID 651600); note: potency is the fitted concentration of half-maximal effect; nearly all actives have a fitted effect of over 70% in size
Chain of Tumor susceptibility gene 101 protein (Homo sapiens) (Q99816 whole entry, looked up, the tested form may be a part): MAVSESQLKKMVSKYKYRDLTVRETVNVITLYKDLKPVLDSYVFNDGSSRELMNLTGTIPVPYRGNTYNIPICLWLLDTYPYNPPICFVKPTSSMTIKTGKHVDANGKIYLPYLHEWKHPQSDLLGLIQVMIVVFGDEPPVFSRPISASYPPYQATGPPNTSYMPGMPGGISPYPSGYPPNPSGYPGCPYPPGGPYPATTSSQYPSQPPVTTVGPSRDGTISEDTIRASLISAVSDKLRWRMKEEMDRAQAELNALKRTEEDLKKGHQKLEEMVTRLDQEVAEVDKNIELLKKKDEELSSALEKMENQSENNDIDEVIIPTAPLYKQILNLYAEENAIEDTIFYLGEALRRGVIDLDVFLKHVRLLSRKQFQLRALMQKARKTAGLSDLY
Summary of the method: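 Fluorescence polarization binding assay: Tsg101 binding domain (10 uM) mixed with compounds and FITC-labeled PTAP peptide (50 nM) in HEPES pH 7.5, 0.15 M NaCl, 0.01% Tween 20, EDTA, TCEP; 20 min at r.t.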

## COc1cccc(Cn2c(=O)c(CCc3ccccc3)nc3cnc(N4CCN(C)CC4)nc32)c1
[1]
  Potency: > 11.4 µM
[2]
  activity change, negative = inhibition: -3.73%
[3]
  Potency: 15.8 µM (active)
[4]
  activity change, negative = inhibition: 8.33%
[5]
  outcome: inactive
[6]
  Potency: > 9.22 µM
[7]
  Potency: > 46 µM
[8]
  Potency: inactive
[9]
  Potency: inactive
[10]
  outcome: inactive
[11]
  Potency: inactive
[12]
  Potency: inactive
[13]
  Potency: inactive
[14]
  Potency: inactive
[15]
  Potency: inactive
[16]
  Potency: inactive

## O=C(c1cnccn1)N1CCC[C@@]2(CCN(c3cccc(-c4ccccc4)c3)C2)C1
[2]
  activity change, negative = inhibition: -18.4%
[3]
  Potency: 25.1 µM (active)
[4]
  activity change, negative = inhibition: 7.34%
[5]
  outcome: inactive
[7]
  Potency: > 46 µM
[8]
  Potency: inactive
[17]
  Potency: 7.94 µM (active)
[18]
  Potency: 3.98 µM (active)
[10]
  outcome: inactive
[13]
  Potency: inactive
[14]
  Potency: inactive
[15]
  Potency: inactive
[16]
  Potency: inactive

## Cc1cc(C)n(CCOc2ccc(Br)cc2)n1
[13]
  Potency: inactive
[14]
  Potency: inactive
[15]
  activation: 1.04% [at 17.1 µM, percent relative to cAMP agonist control]
[16]
  Potency: inactive
[19]
  activation: 4.02% [at 30.8 µM]

## Nc1ccc2cc3[nH]c4cc(N)ccc4c3nc2c1
[20]
  Potency: 0.366 µM (active)
[13]
  Potency: inactive
[14]
  Potency: 100 µM (active)
[15]
  Potency: 100 µM (active)
[16]
  Potency: inactive
[19]
  Potency: 63.1 µM (active)

## O=C1c2cccc3c(O)ccc(c23)C(=O)N1Cc1ccco1
[20]
  Potency: 1.46 µM (active)
[13]
  Potency: inactive
[14]
  Potency: 100 µM (active)
[15]
  Potency: 100 µM (active)
[16]
  Potency: 67.5 µM (active)
[19]
  Potency: 70.8 µM (active)

## O=c1cnc2cnc(OCc3ccccc3)nc2n1CCc1ccccc1
[1]
  Potency: > 11.4 µM
[2]
  activity change, negative = inhibition: -5.47%
[4]
  activity change, negative = inhibition: -27.9%
[7]
  Potency: > 46 µM
[9]
  Potency: inactive
[13]
  Potency: inactive
[14]
  Potency: inactive
[15]
  Potency: inactive
[16]
  Potency: 31.2 µM (active)

## Cc1ccc(S(=O)(=O)N2[C@@H](c3ccccc3)C(C(=O)O)=CC[C@H]2c2ccc(C(C)C)cc2)cc1
[13]
  Potency: 75.7 µM (active)
[14]
  Potency: inactive
[15]
  Potency: inactive
[16]
  Potency: inactive
[19]
  Potency: inactive
